The source made the active and inactive calls. The call rests on the fitted dose curve; in most records, active means well fitted curve in the direction sought with a large enough effect; inconclusive means small, poorly fitted or top-dose-only effect, or effect the other way, or another doubt; inactive means no such curve, though single readings can be large or run the other way.
Assay: Inducers of the Endoplasmic Reticulum Stress Response (ERSR) in human glioma: Validation (AID 504836); further: 0% is about no effect
Settings: human glioma cells, ER stress response reporter; series mostly up to 38.3 µM; activation: at the top concentration
In short: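 ERSR induction read as luciferase luminescence (Bright-Glo, 10 min at room temperature) in stably transfected human U87-MG glioma cells exposed to compounds for 16 h, using GRP78 as sensor.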

Row | Structure (SMILES) | activation
1 | CCN(CC)CC(=O)Nc1c(C)cccc1C | -0.804% (inactive)
2 | C[N+](C)(C)CCOC(=O)CCC(=O)OCC[N+](C)(C)C | -3.18% (inactive)
3 | O=C1CC2(CCCC2)CC(=O)N1CCCCN1CCN(c2ncccn2)CC1 | -4.21% (inactive)
4 | Cc1cc(C(C)(C)C)c(O)c(C)c1CC1=NCCN1 | 0.919% (inactive)
5 | COc1ccc2c(c1OC)C(=O)O[C@@H]2[C@H]1c2c(cc3c(c2OC)OCO3)CCN1C | -0.374% (inactive)
6 | COc1ccccc1N1CCN(CC(O)COc2cccc3ccccc23)CC1 (stereo not drawn) | -1.88% (inactive)
7 | CCNC(=O)N1CCN(CCCC(c2ccc(F)cc2)c2ccc(F)cc2)CC1 | 2.1% (inactive)
8 | CC(C(O)c1ccc(O)cc1)N1CCC(Cc2ccccc2)CC1 (stereo not drawn) | 1.4% (inactive)
9 | C=Cc1c(C)c2cc3[nH]c(cc4nc(cc5nc(cc1[nH]2)C(C)=C5CCC(=O)O)C(CCC(=O)O)=C4C)c(C)c3C=C | -1.14% (inactive)
10 | CN(C)CCOC(c1ccccc1)c1ccccc1 | -2.54% (inactive)
11 | C[N+](C)(C)CCCCCCCCCC[N+](C)(C)C | -3.9% (inactive)
12 | CN(C(=O)CCCOc1ccc2[nH]c(=O)ccc2c1)C1CCCCC1 | 7.38% (inactive)
13 | O=C1NCN(c2ccccc2)C12CCN(CCCC(c1ccc(F)cc1)c1ccc(F)cc1)CC2 | 0.483% (inactive)
14 | CCCC(C(=O)OCCN(CC)CC)(c1ccccc1)c1ccccc1 | -1.67% (inactive)
15 | CN1CCN(C2Cc3ccccc3Sc3ccc(Cl)cc32)CC1 (stereo not drawn) | 2.32% (inactive)
16 | Cc1nc2sccn2c(=O)c1CCN1CCC(=C(c2ccc(F)cc2)c2ccc(F)cc2)CC1 | -1.34% (inactive)
17 | O=C(CCNNC(=O)c1ccncc1)NCc1ccccc1 | -4.94% (inactive)
18 | Cc1cc(C)c(/C=C2\C(=O)Nc3ccccc32)[nH]1 | 0.328% (inactive)
19 | C[C@]12CCC(=O)C=C1CC[C@@H]1[C@@H]2CC[C@@]2(C)[C@H]1CC[C@]2(O)C(=O)CO | -5.7% (inactive)

Row | Structure (SMILES) | activation
20 | Cc1[nH]c(=O)c(C#N)cc1-c1ccc2nccn2c1 | -3.49% (inactive)
21 | CCc1cccc2c3c([nH]c12)C(CC)(CC(=O)O)OCC3 (stereo not drawn) | -5.32% (inactive)
22 | Cn1c(=O)c2c(ncn2C)n(C)c1=O | -2.4% (inactive)
23 | Nc1c2c(nc3ccccc13)CCCC2O (stereo not drawn) | -3.06% (inactive)
24 | C=CCc1ccccc1OCC(O)CNC(C)C (stereo not drawn) | -1.18% (inactive)
25 | CC(C(=O)O)c1ccc(CC2CCCC2=O)cc1 (stereo not drawn) | -0.237% (inactive)
26 | CN1Cc2c(N)cccc2C(c2ccccc2)C1 (stereo not drawn) | -6.09% (inactive)
27 | COc1ccc(CCN(C)CCCC(C#N)(c2cc(OC)c(OC)c(OC)c2)C(C)C)cc1OC (stereo not drawn) | -2.42% (inactive)
28 | CNCCC(Oc1ccccc1OC)c1ccccc1 (stereo not drawn) | -2.3% (inactive)
29 | CCOC(=O)Nc1ccc(NCc2ccc(F)cc2)nc1N | -5.1% (inactive)
30 | Nc1ccn([C@H]2CC[C@@H](CO)O2)c(=O)n1 | -1.79% (inactive)
31 | CCN(CC)CCCN(c1ccccc1)C1Cc2ccccc2C1 | -4.2% (inactive)
32 | O=C(O)c1cccnc1Nc1cccc(C(F)(F)F)c1 | 2.36% (inactive)
33 | NC1=NCC2c3ccccc3Cc3ccccc3N12 (stereo not drawn) | -2.63% (inactive)
34 | CN(C)CCCN1c2ccccc2Sc2ccc(C(F)(F)F)cc21 | -0.601% (inactive)
35 | CC(C)(Oc1ccc(CCNC(=O)c2ccc(Cl)cc2)cc1)C(=O)O | 3.8% (inactive)
36 | CCC(=O)c1ccc2c(c1)N(CCCN(C)C)c1ccccc1S2 | -0.121% (inactive)
37 | CC1=C(CC(=O)O)c2cc(F)ccc2/C1=C\c1ccc(S(C)=O)cc1 (stereo not drawn) | 1.62% (inactive)
38 | c1ccc([C@H]2CN3CCSC3=N2)cc1 | -0.794% (inactive)

From PubChem BioAssay (NCATS)
